Experimental data: ChEMBL document CHEMBL3988442, “University of Dundee, Small-Polar-MMV Screening Library” (2021)
For some assays here: Entries with a potency or affinity are not part of this list.

Tests used:
Parameters in all cases: scale not given: direction of the effect not stated beside the values
[1] = molecular target: Protein translocase subunit SecA (Escherichia coli (strain K12)) (UniProt P10408); test: Assay to Identify E. coli SecA ATPase Inhibitors; format: functional; conditions: 30 µM
Protein translocase subunit SecA (Escherichia coli (strain K12)), sequence (P10408 whole entry): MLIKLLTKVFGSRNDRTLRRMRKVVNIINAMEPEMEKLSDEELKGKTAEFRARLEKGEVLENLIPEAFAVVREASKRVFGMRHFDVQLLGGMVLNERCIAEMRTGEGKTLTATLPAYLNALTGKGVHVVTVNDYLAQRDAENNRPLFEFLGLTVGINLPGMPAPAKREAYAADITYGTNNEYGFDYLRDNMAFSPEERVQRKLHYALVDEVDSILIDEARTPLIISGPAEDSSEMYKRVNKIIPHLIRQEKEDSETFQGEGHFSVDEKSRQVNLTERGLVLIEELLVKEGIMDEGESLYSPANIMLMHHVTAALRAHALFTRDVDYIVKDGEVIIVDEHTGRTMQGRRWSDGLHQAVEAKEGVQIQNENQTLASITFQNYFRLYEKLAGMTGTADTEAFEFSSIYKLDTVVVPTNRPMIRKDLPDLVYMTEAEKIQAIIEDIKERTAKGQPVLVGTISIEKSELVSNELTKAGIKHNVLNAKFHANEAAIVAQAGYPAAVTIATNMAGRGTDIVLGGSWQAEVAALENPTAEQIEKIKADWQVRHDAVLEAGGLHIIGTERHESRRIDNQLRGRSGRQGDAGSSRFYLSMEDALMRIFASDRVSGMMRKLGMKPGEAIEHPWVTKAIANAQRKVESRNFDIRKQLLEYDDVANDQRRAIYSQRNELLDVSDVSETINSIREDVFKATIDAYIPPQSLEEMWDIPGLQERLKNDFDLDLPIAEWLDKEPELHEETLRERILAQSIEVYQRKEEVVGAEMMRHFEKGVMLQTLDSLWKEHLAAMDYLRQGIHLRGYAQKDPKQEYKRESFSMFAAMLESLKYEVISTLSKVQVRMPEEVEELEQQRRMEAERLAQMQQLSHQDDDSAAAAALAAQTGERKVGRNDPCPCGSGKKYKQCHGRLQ

[2] = molecular target: T1, Ubiquitin-activating enzyme e1, putative (Leishmania donovani (strain BPK282A1)) (UniProt E9BSI1); test: Leishmania donovani Ubiquitin Activating Enzyme (LdE1); format: functional; conditions: 30 µM
T1 sequence (whole entry): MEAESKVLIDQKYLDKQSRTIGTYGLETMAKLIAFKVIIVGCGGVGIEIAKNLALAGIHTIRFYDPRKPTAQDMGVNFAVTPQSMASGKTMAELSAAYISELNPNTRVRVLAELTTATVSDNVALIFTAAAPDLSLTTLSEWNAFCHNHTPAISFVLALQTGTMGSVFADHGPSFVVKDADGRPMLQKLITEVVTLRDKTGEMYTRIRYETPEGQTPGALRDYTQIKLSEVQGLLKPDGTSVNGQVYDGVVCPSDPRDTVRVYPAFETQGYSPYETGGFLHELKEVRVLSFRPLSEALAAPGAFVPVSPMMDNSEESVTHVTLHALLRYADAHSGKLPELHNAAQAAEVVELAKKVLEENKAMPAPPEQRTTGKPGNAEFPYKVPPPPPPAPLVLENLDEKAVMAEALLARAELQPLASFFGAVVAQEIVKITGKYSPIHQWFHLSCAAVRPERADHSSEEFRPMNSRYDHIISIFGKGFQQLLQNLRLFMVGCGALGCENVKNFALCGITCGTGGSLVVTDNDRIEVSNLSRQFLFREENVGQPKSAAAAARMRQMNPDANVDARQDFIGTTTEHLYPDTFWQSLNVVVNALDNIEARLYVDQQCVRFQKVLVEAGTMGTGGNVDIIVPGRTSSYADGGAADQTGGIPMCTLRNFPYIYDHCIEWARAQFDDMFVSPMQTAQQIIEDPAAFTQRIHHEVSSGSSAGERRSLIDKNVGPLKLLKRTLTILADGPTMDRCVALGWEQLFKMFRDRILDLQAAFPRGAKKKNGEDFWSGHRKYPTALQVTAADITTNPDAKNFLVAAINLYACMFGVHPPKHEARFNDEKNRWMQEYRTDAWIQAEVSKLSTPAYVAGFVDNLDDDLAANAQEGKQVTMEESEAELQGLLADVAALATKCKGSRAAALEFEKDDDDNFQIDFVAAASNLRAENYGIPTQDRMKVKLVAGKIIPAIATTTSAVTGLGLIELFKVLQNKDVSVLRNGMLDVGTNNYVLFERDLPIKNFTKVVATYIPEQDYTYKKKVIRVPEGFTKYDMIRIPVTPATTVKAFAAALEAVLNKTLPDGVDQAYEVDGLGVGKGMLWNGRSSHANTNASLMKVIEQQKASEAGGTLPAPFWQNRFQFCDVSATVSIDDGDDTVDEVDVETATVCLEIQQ

[3] = molecular target: Sialic acid-binding Ig-like lectin 9 (Homo sapiens) (UniProt Q9Y336); test: Hs-Siglec9 ALPHAscreen SOP 20170721; conditions: 10 µM
Sialic acid-binding Ig-like lectin 9 (Homo sapiens), sequence (Q9Y336 whole entry): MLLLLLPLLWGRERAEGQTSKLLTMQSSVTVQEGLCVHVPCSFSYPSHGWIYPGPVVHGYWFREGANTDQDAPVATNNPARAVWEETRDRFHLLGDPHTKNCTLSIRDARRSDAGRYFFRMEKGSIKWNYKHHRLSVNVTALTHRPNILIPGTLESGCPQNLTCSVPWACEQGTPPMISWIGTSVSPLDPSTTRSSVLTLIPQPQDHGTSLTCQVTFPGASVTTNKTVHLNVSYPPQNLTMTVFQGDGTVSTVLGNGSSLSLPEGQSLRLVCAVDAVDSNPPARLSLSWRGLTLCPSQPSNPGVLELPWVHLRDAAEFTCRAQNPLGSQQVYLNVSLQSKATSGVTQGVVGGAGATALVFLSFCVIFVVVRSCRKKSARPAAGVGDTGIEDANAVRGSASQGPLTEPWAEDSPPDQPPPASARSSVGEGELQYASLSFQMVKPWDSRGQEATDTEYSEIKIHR

[4] = tested on: Trypanosoma cruzi; test: Trypanosoma cruzi phosphomannomutase and mannose-1-phosphate guanylyltransferase assay; format: functional; conditions: 10 µM
[5] = molecular target: T2, Arginase-2, mitochondrial (Homo sapiens) (UniProt P78540); test: in vitro enzyme assay to detect the production of urea directly proportional to the activity of Arginase II; format: functional; conditions: 33.3 µM; also: in the data most compounds retested in dose-response had high values
T2 sequence (whole entry): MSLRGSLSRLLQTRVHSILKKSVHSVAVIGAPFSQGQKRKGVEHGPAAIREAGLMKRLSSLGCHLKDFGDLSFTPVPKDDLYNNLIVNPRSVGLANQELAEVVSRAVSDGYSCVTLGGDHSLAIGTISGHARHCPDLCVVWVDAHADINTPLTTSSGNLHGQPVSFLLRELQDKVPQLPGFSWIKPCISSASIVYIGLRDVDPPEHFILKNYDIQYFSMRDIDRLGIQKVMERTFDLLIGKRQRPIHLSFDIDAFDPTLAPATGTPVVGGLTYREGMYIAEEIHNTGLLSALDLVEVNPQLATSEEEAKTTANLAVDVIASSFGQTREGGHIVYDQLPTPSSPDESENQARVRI

[6] = molecular target: T3, Proteasome subunit beta (Trypanosoma cruzi) (UniProt O96673); test: Trypanosoma cruzi proteasome chymotrypsin-like activity (TcProtChymo) assay.; also: in the data most compounds retested in dose-response had high values; format: functional; conditions: 9.37 µM
T3 sequence (whole entry): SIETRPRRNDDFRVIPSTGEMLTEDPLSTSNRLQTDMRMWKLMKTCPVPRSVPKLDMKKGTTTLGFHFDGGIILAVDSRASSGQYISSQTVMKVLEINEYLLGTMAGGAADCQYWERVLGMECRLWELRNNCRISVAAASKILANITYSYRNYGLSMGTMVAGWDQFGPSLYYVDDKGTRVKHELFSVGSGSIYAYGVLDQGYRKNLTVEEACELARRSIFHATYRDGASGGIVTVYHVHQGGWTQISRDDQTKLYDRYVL

[7] = organism: Homo sapiens; test: To identify inhibition of the IFN signalling (Jak-Stat) pathway via expression of an eGFP reporter gene under the control of an IFN-stimulated response element (ISRE) containing MxA promoter.; format: functional; conditions: 30 µM
[8] = molecular target: T4, Tyrosyl-tRNA synthetase, putative (Trypanosoma cruzi (strain CL Brener)) (UniProt Q4DSP6); test: Trypanosoma cruzi tyrosyl tRNA synthetase (TcYRS) _High Tyrosine SOP; format: functional; conditions: 30 µM; also: in the data most compounds retested in dose-response had high values
T4 sequence (whole entry): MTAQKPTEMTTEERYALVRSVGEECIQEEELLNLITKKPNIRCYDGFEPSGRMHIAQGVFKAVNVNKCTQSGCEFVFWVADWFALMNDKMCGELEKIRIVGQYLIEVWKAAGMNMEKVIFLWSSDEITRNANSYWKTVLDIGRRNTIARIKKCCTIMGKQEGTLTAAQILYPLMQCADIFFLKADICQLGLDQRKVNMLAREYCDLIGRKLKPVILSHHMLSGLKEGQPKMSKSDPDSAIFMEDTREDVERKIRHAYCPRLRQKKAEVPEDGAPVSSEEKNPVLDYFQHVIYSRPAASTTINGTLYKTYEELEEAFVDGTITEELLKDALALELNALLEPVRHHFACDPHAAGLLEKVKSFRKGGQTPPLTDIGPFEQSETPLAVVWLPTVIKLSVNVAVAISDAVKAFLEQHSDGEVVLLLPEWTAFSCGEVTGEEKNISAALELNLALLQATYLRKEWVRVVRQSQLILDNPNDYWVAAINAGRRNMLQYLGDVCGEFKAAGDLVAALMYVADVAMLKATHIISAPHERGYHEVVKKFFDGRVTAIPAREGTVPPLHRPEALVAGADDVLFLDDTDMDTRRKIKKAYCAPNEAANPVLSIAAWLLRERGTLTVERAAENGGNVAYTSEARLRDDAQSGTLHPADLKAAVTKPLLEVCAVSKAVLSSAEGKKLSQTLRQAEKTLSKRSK

[9] = molecular target: T4, Tyrosyl-tRNA synthetase, putative (Trypanosoma cruzi (strain CL Brener)); test: Trypanosoma cruzi tyrosyl tRNA synthetase (TcYRS) SOP; format: functional; conditions: 30 µM
[10] = molecular target: Chromo domain-containing protein 1 (Saccharomyces cerevisiae (strain ATCC 204508 / S288c) (Baker's yeast)) (UniProt P32657); test: ScCHD-1 Enzyme Inhibition Assay; format: functional; conditions: 30 µM; also: in the data most compounds retested in dose-response had high values
Chromo domain-containing protein 1 (Saccharomyces cerevisiae (strain ATCC 204508 / S288c) (Baker's yeast)), sequence (P32657 whole entry, the tested form may be a part): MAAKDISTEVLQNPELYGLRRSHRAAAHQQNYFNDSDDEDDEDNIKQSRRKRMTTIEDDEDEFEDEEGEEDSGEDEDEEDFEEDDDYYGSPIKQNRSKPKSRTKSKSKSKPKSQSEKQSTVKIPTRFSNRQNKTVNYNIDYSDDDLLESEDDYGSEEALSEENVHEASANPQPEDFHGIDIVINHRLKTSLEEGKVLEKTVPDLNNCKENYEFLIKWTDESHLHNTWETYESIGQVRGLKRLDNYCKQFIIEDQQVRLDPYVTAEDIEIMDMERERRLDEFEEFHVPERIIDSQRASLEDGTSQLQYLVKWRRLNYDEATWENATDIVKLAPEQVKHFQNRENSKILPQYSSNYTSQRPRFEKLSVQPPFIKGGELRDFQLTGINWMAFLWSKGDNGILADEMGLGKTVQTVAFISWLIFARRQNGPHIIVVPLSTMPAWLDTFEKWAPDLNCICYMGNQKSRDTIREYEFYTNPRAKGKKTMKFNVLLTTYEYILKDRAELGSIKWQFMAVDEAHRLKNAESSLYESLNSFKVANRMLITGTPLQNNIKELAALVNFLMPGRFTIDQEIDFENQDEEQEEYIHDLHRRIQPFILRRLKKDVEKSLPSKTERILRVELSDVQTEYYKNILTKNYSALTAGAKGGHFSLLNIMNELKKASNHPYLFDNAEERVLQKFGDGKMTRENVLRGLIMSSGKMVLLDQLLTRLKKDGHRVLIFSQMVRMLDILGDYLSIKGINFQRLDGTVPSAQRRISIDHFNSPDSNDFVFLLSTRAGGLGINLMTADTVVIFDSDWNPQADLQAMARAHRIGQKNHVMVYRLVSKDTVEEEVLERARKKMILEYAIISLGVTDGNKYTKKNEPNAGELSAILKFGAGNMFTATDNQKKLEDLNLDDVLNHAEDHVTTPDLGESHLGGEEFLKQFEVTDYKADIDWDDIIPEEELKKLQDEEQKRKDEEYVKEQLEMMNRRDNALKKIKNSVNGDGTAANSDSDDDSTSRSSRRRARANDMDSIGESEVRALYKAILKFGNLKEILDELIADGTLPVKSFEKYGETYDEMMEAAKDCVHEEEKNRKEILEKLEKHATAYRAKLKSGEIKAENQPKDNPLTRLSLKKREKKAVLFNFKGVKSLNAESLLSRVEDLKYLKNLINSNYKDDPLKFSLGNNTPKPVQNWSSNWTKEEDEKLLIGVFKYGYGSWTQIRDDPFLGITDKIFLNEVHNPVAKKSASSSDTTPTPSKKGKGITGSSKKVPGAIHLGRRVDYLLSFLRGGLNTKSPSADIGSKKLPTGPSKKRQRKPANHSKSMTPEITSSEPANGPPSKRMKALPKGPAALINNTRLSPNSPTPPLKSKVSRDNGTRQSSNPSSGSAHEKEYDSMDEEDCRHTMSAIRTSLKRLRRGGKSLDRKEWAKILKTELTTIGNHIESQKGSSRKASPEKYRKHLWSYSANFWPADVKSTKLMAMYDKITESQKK

SMILES	Percent Effect [1] [%]	Percent Effect [2] [%]	Percent Effect [3] [%]	Percent Effect [4] [%]	Percent Effect [5] [%]	Percent Effect [6] [%]	Percent Effect [7] [%]	Percent Effect [8] [%]	Percent Effect [9] [%]	Percent Effect [10] [%]
CN(C)S(=O)(=O)N1CCN(C(=O)c2ccc3ccn(C)c3c2)CC1	-5.48	8.11	12	5.72	8.74	13.9	5.78	2.66	9.76	-5.25
COc1ccc(C(=O)N2CC[C@H](CO)[C@H](O)C2)c(C)c1	-7.05	5.41	10.7	9.02	16.4	10.1	0.399	7.98	9.76	-7.71
CCN(C)c1ncnc2c1CCN(Cc1ccc(OC)cc1)CC2	-4.72	6.49	-9.08	-2.04	2.43	13.5	25.4	0.526	7.69	-4.67
Cc1csc(Nc2nccnc2C2CCCN2C(=O)C(C)C)n1 (stereo not given)	1.4	14.7	-6.58	-4.34	-0.885	9.69	5.46	2.12	10	-21.8
COc1ccc(CN2CCC3(CC2)NC(=O)CC3c2ccncc2)cc1 (stereo not given)	-7.89	-6.49	3.29	-2.43	-4.05	9.27	5.38	-0.526	2.56	-1.91
Cc1cc(C2CCCN2Cc2cc(=O)n(C)c(=O)n2C)on1 (stereo not given)	-4.6	2.67	1.58	3.21	0.444	1.27	14.5	2.63	5.13	-4.48
Cc1cccc(C(=O)N2CCC(Cc3cnc4[nH]ccc4c3)CC2)n1	-4.68	12	-0.292	-3.35	4.42	9.2	2.32	3.17	7.5	-24.1
NC(=O)C1CCN(C(=O)c2cccc(OCc3cscn3)c2)CC1	-1.56	10.3	-4.08	-3.1	5.33	5.89	26.4	2.39	10.8	-2.13
CCc1nc(CN(C)C2CCN(CCc3ccccn3)C2)no1 (stereo not given)	-0.239	21.3	-5.99	4.02	-3.55	22.8	12.5	6.84	15.4	-14.1
COc1ccccc1CC(=O)N1CC[C@@]2(CCCO2)[C@@H](OC)C1	-3.82	4	-4.43	-3.35	-9.29	6.4	14.4	-1.06	5	-24.2
CN1CCN(c2ncnc3c2c(C(=O)NC2CC2)c2ccccn23)CC1	-0.824	-6.49	1.78	-5.16	3.24	-2.56	0.0174	-1.58	0	-13.6
